Assay outcomes as filed in PubChem.
KCNQ2 inh = rat KCNQ2 potassium channel inhibitors, primary screen, cell-based, CHO-K1, FluxOR thallium flux, B-score | Potassium voltage-gated channel subfamily KQT member 2 (Rattus norvegicus), O88943 | 20 min; stronger effect = lower value | B-score at 10 µM | 1.1% of 310,000 active | AID 2156, 2009;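 active = fluorescence ratio B-score at most minus 3 library SDs, with starting brightness B-score within 2 library SDs, cut at about -5.5 in these data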
KCNQ2 pot = potentiators of rat KCNQ2 potassium channel; Potassium voltage-gated channel subfamily KQT member 2 (Rattus norvegicus), O88943; CHO-K1 KCNQ2, FluxOR thallium flux fluorescence; stronger effect = higher value; B-score at 10 µM; 0.54% of 310,000 active; AID 2239, 2010;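 active = fluorescence ratio B-score at least 3 SD of library B-scores, with initial fluorescence B-score within 3 of them, cut at about 5.3 in these data; same plate scores as AID 2156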;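 also: B-score of peak minus minimum over baseline fluorescence ratio after K+ and Tl+ stimulus; positive B-score means potentiation of KCNQ2 with more thallium influx and brighter signal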
* = called active by the depositor; i = inactive; / = not tested or not shown. Sampled rows, rich in hits. Any-hit rate of the full collection: about 1.6%.

SMILES	KCNQ2 inh	KCNQ2 pot
Cc1ccc(C2C3=C(CC(C)(C)CC3=O)N=C3c4ccccc4C(=O)C32)cc1 (stereo not given)	i	/
O=C(COc1cccc2cccnc12)N/N=C/c1cccn1-c1ccc(F)cc1	-7.19*	-7.19
O=C(O)c1ccccc1C(=O)Nc1ccc(Oc2cccc3ccccc23)cc1	i	0.74
CC(C)CCN1C(Nc2ccccc2)=NC[C@@H]1Cc1ccccc1	i	/
Cc1ccc(C)c(C(C)NC(=O)c2ccc(Br)o2)c1 (stereo not given)	i	/
O=C(NCc1ccccc1)c1ccc(-c2ccccc2F)o1	i	/
CCOc1ccc(NC(=O)CN(C)C(=O)C2=COCCO2)cc1OCC	i	/
O=C(CSc1ncnc2c1cnn2CCc1ccccc1)Nc1cccc(C(F)(F)F)c1	-6.73*	-6.73
CCCCNC(=O)c1onc(CSc2cc(C)cc(C)c2)c1C(=O)NCCCC	-5.61*	-5.61
CCOC(=O)c1cnn(-c2ccccc2)c1-n1cccc1C(=O)C(=O)Nc1ccccc1C(F)(F)F	-6.99*	-6.99
Cn1c(=O)c2c(SCC(=O)N3CCCCC3)nc(-c3ccccc3F)nc2n(C)c1=O	i	2.81
O=C(COc1ccc2c3c(c(=O)oc2c1)CCCC3)NCCCN1CCOCC1	i	0.13
COc1cccc(/C=N/n2c(=S)n(C)c3cc(C)c(C)cc32)c1OC	-6.13*	-6.13
CC1Cc2ccccc2N1C(=S)NC(=O)c1ccco1 (stereo not given)	i	3.12
Nc1c(C(=O)c2ccccc2)sc2snc(SCC(=O)c3ccccc3)c12	-5.95*	-5.95
NC(=O)c1ccc(NC(=O)CN2C(=O)NC(c3ccccc3)(c3ccccc3)C2=O)cc1	i	0.66
O=C(COc1cccnc1[N+](=O)[O-])Nc1ccc(S(=O)(=O)N2CCOCC2)cc1	i	0.11
CCOC(=O)c1cccc(-n2c(C)cc(C=O)c2C)c1	i	2.61
CC(NS(=O)(=O)c1ccccc1)C(=O)Nc1ccc2c(c1)OCCO2 (stereo not given)	i	/
NS(=O)(=O)c1ccc(CCNC(=O)COC(=O)C2CCN(c3ccc(C(F)(F)F)cn3)CC2)cc1	i	1.19
Cc1cc(NC(=O)c2ccc(C#N)cc2)on1	i	0.48
CC(C)(C)OC(=O)N1CCC(c2c(C(=O)N3CCN(C(=O)c4ccco4)CC3)cnn2-c2ccc(F)cc2F)CC1	i	0.27
Nc1ccccc1SSc1ccccc1N	i	/
COc1ccc(C(=S)N2CCOCC2)cc1OS(=O)(=O)c1ccccc1[N+](=O)[O-]	-6.72*	-6.72
Cc1ccc(N2CC(C(=O)Nc3ccc(S(=O)(=O)Nc4ncccn4)cc3)CC2=O)cc1C (stereo not given)	i	1.28
SMILES	KCNQ2 inh	KCNQ2 pot
Cc1nn(C)c(C(=O)NN)c1Cl	i	/
CCc1cc(=O)oc2c3c(cc(OCC(=O)NCCN4CCOCC4)c12)OC(C)(C)CC3	i	0.16
Fc1ccc2nc(Nc3nc4c(F)cccc4s3)sc2c1	i	14.5*
O=C(CCCCN1CCCCC1)c1ccccc1	i	0.54
CCc1ccc(C(=O)c2ccccc2C(=O)O)s1	i	/
COc1ccc(OC)c(C(=O)CSc2nnc(Cc3cccs3)n2CCc2ccccc2)c1	-7.07*	-7.07
COCCNC(=O)CN(C(=O)CCC(=O)Nc1ccccn1)c1ccccc1OC	i	/
C/C=N\NC(=O)CNC(=O)CNC(=O)c1ccccc1	i	/
CCn1nnc2sc3c(c2c1=O)CCC(C)C3 (stereo not given)	i	/
CCN(CC)S(=O)(=O)c1cccc(-c2nnc(-c3ccc(C)cc3)o2)c1	i	/
O=C(Nc1ncccn1)c1cc(-c2cccc(Br)c2)nc2ccccc12	i	/
CC(CC(=O)N(C)c1c(N)n(Cc2ccccc2)c(=O)[nH]c1=O)c1ccccc1 (stereo not given)	i	1.03
O=C(NCCCc1ccc(F)cc1)C1CCC(=O)N(CC2CCCCC2)C1 (stereo not given)	i	/
C=CCSc1nc2ccccc2c(=O)n1Cc1ccccc1	-5.66*	-5.66
CCOC(=O)/C(=C\c1cccnc1)C(=O)c1cc(C(C)=O)c(Nc2ccccc2)s1	i	/
CCOC(=O)c1ccc(S(=O)(=O)N2CCN(C3CCCC3)CC2)cc1	i	/
O=C(NC(Cc1c[nH]c2ccccc12)C(=O)O)c1cccs1 (stereo not given)	i	/
O=C(/C=C/c1ccccc1Cl)Nc1ccccc1	i	/
CC(Cl)C(=O)Nc1ncc(C(F)(F)F)cc1Cl (stereo not given)	i	0.2
CCN(CC(=O)Nc1ccccc1OC)C(=O)CCOc1ccc(C(C)(C)C)cc1	-6.29*	-6.29
Cc1cccc(CNC(=O)CC2C(=O)NCCN2C2CCCC2)c1 (stereo not given)	i	/
CC(=O)c1cccc(NC(=O)c2ccc(N(Cc3ccccc3)S(C)(=O)=O)cc2)c1	i	1.6
COc1ccc(-c2csc3nc[nH]c(=O)c23)cc1OC	i	1.05
COc1ccc(-c2noc(-c3cccnc3)n2)cc1OC	i	/
Cc1ccc(-n2ncc(Cl)c2C(=O)NC2CC2)cc1	i	/
SMILES	KCNQ2 inh	KCNQ2 pot
OC(CCc1cccc(Cl)c1)c1cccs1 (stereo not given)	i	/
N#Cc1ccc(CSc2nnc(COc3ccccc3)n2-c2ccccc2)cc1	-5.61*	-5.61
CCCc1cc(-c2[nH]ncc2-c2ccc3c(c2)OCCCO3)c(O)cc1O	-8.53*	-8.53
COc1ccccc1OCc1nc2ccccc2[nH]1	i	/
Cc1cc(C)nc(SC2c3cccc4cccc(c34)C2NS(=O)(=O)c2ccccc2)n1 (stereo not given)	-5.74*	-5.74
Cc1ccc(Cl)cc1N1CCN(C(=O)c2cn(C)c(=O)c3c2c2ccccc2n3C)CC1	-7.5*	-7.5
Cc1cc(C)n2nc(NCc3cccc(Br)c3)nc2n1	-6.69*	-6.69
Cc1ccc(S(=O)(=O)NC2c3cccc4cccc(c34)C2Sc2ncccn2)cc1 (stereo not given)	-7.05*	-7.05
COc1cccc(C(=O)NN2CCOCC2)c1	i	/
CN(Cc1ccc(Cl)s1)C(=O)CCl	i	/
CC1=C(C(=O)NC(C)c2ccccc2)C2(CCC(C)CC2)OC1=O (stereo not given)	i	/
CCN1CCSc2ccc(C(=O)NCc3cc(Br)ccc3OC)cc21	i	/
Cc1ccc(S(=O)(=O)N2CCN(C(=O)c3sccc3-c3ccccc3)CC2)cc1	i	0.38
COc1ccc(Br)cc1S(=O)(=O)N1CCOCC1	i	1.96
COc1ccc(N=C2S/C(=C\c3ccc(Cl)c([N+](=O)[O-])c3)C(=O)N2CCN(C)C)cc1	-5.63*	-5.63
CC[C@H](C)[C@@H](CNC)NC[C@@H](Cc1ccc(O)cc1)NCC(C)(C)C	i	0.03
Cc1ccc2nc(-c3ccc(N4C(=O)CC(N5CCN(CCO)CC5)C4=O)cc3)sc2c1 (stereo not given)	-6.32*	-6.32
O=C1Nc2cccnc2N(C(=O)CCl)c2ccccc21	i	/
